# Compound activity from PubChem.
# Tau fluor counter = counter-screen for tau fibril formation inhibitors | tau K18 P301L Alexa594 fluorescence, heparin fibrillization | AID 1463 | actives 0.93% (n = 280,000) | Potency, µM (doses to about 57.7 µM), for inactives: at the highest dose activity change, negative = decrease; also: nearly all actives have a fitted effect of over 55% in size
#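 Human K18 P301L tau (15 uM unlabeled plus 0.24 uM Alexa 594-labeled, final) in 100 mM sodium acetate pH 7 was mixed with compound and 20 uM heparin and incubated 6 hr at 37 C.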
# TRb SRC2 PPI = TRbeta-SRC2 interaction inhibition. AID 1469. actives 0.065% (n = 280,000). TRbeta-SRC2 peptide binding, fluorescence polarization; receptor liganded with 1 µM T3. Potency, µM (doses to about 106 µM), without a hit: at the highest dose activity change, negative = inhibition, hits mostly inhibitors;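 also: plate controls were bound peptide for no effect and peptide without receptor for full effect; nearly all actives have a fitted effect of over 50% in size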
# Target sequence (P10828 whole entry, looked up): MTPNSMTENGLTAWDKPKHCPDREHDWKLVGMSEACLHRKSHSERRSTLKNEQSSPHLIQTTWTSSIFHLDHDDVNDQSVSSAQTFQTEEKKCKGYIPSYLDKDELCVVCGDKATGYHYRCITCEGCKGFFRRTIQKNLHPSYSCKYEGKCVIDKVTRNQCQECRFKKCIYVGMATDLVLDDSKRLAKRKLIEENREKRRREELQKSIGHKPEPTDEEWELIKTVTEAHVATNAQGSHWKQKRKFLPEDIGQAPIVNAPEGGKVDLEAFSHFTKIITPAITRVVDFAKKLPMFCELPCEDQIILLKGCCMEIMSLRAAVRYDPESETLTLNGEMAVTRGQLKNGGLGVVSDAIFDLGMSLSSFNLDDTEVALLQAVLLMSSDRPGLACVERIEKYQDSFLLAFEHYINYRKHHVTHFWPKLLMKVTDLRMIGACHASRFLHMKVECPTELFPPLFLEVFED
#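 Polarization signal, normalized between peptide-alone and full complex controls, measured compound effects on T3-liganded human TRb LBD (0.6 uM) binding 20 nM Texas Red SRC2 peptide after 5 hr.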
# Tau fibril ThT = blocks human tau fibril formation measured by thioflavin T; recombinant tau K18 P301L (four-repeat tau fragment), heparin-induced fibrillization, ThT fluorescence; Potency, µM (highest dose often 57.4 µM), for the others: at the top dose activity, negative = inhibition, usual class: inhibitors; actives 2.1% (n = 270,000); AID 1460; also: nearly all actives have a fitted effect of over 55% in size
# Target sequence (P10636 561-689 P618L limits assumed): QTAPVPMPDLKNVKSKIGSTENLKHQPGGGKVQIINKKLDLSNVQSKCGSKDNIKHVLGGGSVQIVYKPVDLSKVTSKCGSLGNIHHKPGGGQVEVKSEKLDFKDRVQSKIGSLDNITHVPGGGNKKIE
#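 K18 P301L tau (15 uM + 0.24 uM Alexa 594-tagged), heparin 20 uM, NaOAc pH 7, 6 h 37 C; ThT 30 uM, 1 h RT, ex 450/em 510 nm.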
# Tau FP inhib = tau fibrillization inhibition (FP) | Potency, µM (highest dose often 57.7 µM), without a hit: top-dose activity, negative = inhibition, actives largely listed as inhibitors | actives 0.39% (n = 280,000) | AID 1468 | K18 P301L tau heparin fibrillization, Alexa594 FP, 6 h; also: nearly all actives have a fitted effect of over 55% in size
#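 Steps: dispense K18 P301L tau (15 uM plus 0.24 uM Alexa 594 tracer, final) in pH 7 sodium acetate; add compound; add heparin (20 uM final); incubate 6 hr, 37 C; add ThT (30 uM final); after 1 hr ambient, read FP.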
# TR SRC2 fluor cs = Texas Red fluorescence interference in TRb-SRC2 counter-screen; TRb/SRC2 Texas Red total fluorescence interference; Potency, µM (series often up to 106 µM), for inactives: at the highest dose fluorescence change, negative = quenching; actives 0.29% (n = 280,000); active = well fitted curve in either direction with a large enough effect; inconclusive = small, poorly fitted or top-dose-only effect
#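 Human TRb ligand-binding domain at 0.6 uM with 20 nM Texas Red SRC2 peptide in Tris buffer containing 1 uM T3 and 5% DMSO, incubated with compound 5 h at ambient temperature. Total fluorescence (555/632 nm) calculated as parallel + 2 × perpendicular.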
# * hit, by the source's call; u = inconclusive; x = no result given; [ ] = another dose, or the depositor's remark. In the library only some 3.1% were active in any assay of this set; here they are far more common. Unless noted, calls follow the shape of the dose curve; as a rule, active = well fitted curve in the direction sought with a large enough effect; inconclusive = small, poorly fitted or top-dose-only effect, or another doubt; inactive = no such curve, though single readings can be large; an effect the other way counts as inactive or inconclusive. Unless noted, % is scaled to controls: 0 for no effect and ±100 for the full control effect; potency is read from the fitted curve at half-maximal effect.
SMILES,Tau fluor counter,TRb SRC2 PPI,Tau fibril ThT,Tau FP inhib,TR SRC2 fluor cs
N#C/C(=N/Nc1ccc([N+](=O)[O-])cc1)C(=N)N1CCCCC1,-28.9%,1.2%,10µM*,0.2%,-3.5%
CCCCCCCCCCCCCc1ccccc1,x,-2.7%[201 µM],x,x,-1.0%[201 µM]
NS(=O)(=O)c1ccc(N/N=C/c2ccc(O)c(O)c2O)c([N+](=O)[O-])c1,2µM*[quencher],2.0%,2µM*,5.01µM*,u
NC(=O)c1cccc([N+](=O)[O-])c1,x,-2.1%,x,x,0.0%
N#C/C(=C\c1ccc([N+](=O)[O-])o1)c1nc2ccccc2[nH]1,11.2µM*[quencher],2.0%,7.08µM*,u,5.8%
O=C(COc1ccccc1)Nc1ccc(S(=O)(=O)Nc2ncccn2)cc1,3.9%,1.6%,2.8%,-2.6%,-0.4%
CCOC(=O)c1c(NC(=O)COc2ccc(CC)cc2)sc2c1CCCC2,-5.8%,-1.9%,-13.6%,-1.4%,-7.4%
O=C(CSc1n[nH]c(=O)[nH]c1=O)Nc1ccc2c(c1)C(=O)c1ccccc1C2=O,12.6µM*[quencher],4.0%,10µM*,14.6%,-11.1%
Cc1cc(N2CCOCC2)ccc1/C=C\[N+](=O)[O-],u,-3.6%,11.2µM*,12.7%,-2.0%
COc1ccc2[nH]c3c(NCCN(C(C)C)C(C)C)ncnc3c2c1,-25.8%,3.7%,-9.1%,5.0%,-3.9%
CCC(C(=O)NCc1ccccc1Cl)n1nc(C)c2sc3ccccc3c2c1=O (configuration not stated),-16.6%,-1.3%,-5.8%,-2.3%,-2.9%
Cc1cccc(N2CCN(C(=O)Cn3sc4nc(C)cc(C)c4c3=O)CC2C)c1 (configuration not stated),-29.2%,0.3%,12.6µM*,u,-6.5%
CCOc1ccc2oc(=O)cc(CN3CCN(c4cc(C)ccc4C)CC3)c2c1,-3.0%,-0.4%,3.6%,2.8%,-0.4%
Cc1ccc(-n2c3c(c(=O)[nH]c2=O)C(NC(=O)c2ccccc2F)(C(F)(F)F)C(=O)N3)cc1C (configuration not stated),-11.3%,-2.5%,-0.9%,u,0.6%
O=C(Cc1ccc(Cl)cc1Cl)Nc1ccc(OC(F)F)c(Cl)c1,-22.2%,-2.3%[53 µM],-0.6%,u,-1.0%[53 µM]
CCC1=C2CC[C@H]3C(=O)NC(=O)[C@H]3[C@H]2[C@@]2(Cc3ccccc3)C(=NCc3ccccc3)OC(=O)N2C1=O,-14.6%,1.2%,-10.9%,-6.5%,0.1%
Cc1nc(CSc2nsc(/C=C/N(C)C)c2C#N)cs1,u,12.4%,25.1µM*,-12.4%,6.6%
O=[N+]([O-])c1ccc(/C=N/NC(=S)Nc2ccccc2C(F)(F)F)o1,-19.1%,2.6%,u,-7.1%,-4.2%
CC(=O)c1ccc(NC(=O)c2cc3sccc3n2Cc2ccc(Cl)cc2)cc1,u,4.0%,-14.7%,10µM*,-0.2%
CCCCCn1c(=O)c(C(=O)c2ccccc2)nc2ccccc21,-18.4%,-19.9%,-15.0%,-0.7%,-0.5%
O=C(Nc1ccc(N2CCOCC2)c(Cl)c1)c1ccc2c(c1)OCCO2,18.5%[2.34 µM],2.2%,4.2%,12.3%[2.34 µM],-4.8%
O=Cc1s/c(=N\S(=O)(=O)c2ccccc2)n(CCCCl)c1Cl,-11.6%,-0.5%,28.2µM*,u,-0.4%
Cc1cc(N/N=C/c2ccc(O)c(C)c2O)nc(-c2ccccc2O)n1,7.94µM*[quencher],12.0%,u,u,u
CC(C)(C)NC(=S)NCC1CC1,2.1%,2.1%,-3.4%,1.8%,-1.2%
NNC(=S)Nc1ccc(S(=O)(=O)N2CCCCC2)cc1,15.8µM*[quencher],3.7%,-9.7%,14.0%,-3.1%
SMILES,Tau fluor counter,TRb SRC2 PPI,Tau fibril ThT,Tau FP inhib,TR SRC2 fluor cs
CNc1ccccc(-c2ccc3cc4c(cc3n2)OCO4)c1=O,u,-2.9%,5.01µM*,-14.5%,-4.6%
COc1ccc(-c2csc(/C(C#N)=C(\O)CSc3nccn3C)n2)cc1OC,u,22.5%,17.8µM*,-3.4%,-6.7%
CN(CCO)c1ncnc2c1sc1nc(N3CCOCC3)c3c(c12)CCC3,-7.4%,0.7%,-9.1%,1.6%,-1.5%
CCOc1ccc2c(c1)c(N=Nc1cccc(C(=O)O)c1)c(O)n2C,3.0%,6.1%,7.3%,4.8%,-0.6%
O=C(COc1ccc(F)cc1)NCc1ccc2c(c1)CCN2C(=O)c1ccccc1,1.2%,4.1%,6.2%,9.3%,-4.9%
COc1ccccc1-n1c(SCC(=O)c2ccc(O)cc2O)nc2cc([N+](=O)[O-])ccc21,10µM*[quencher],-0.3%[53 µM],-4.8%,u,-3.4%[53 µM]
CCOc1ccc(-c2[nH]ncc2Oc2cccc(OC)c2)c(O)c1,15.8µM*[quencher],-5.1%,u,u,-1.6%
CC(=O)Nc1ccc(NC(=O)c2cccc3c2-c2ccccc2C3=O)cc1,-9.4%,-2.9%,-14.8%,9.1%,-1.5%
CCC(C)(C)C1CCC(=NNc2nc3ccccc3[nH]2)CC1 (configuration not stated),u,8.0%,15.8µM*,u,-0.5%
CCCCCCCC/C=C\CCCCCCCC(=O)N[C@H](CO)Cc1ccc(O)cc1,x,-0.8%,x,x,-5.6%
O=C(/C(N=Nc1cccc([N+](=O)[O-])c1)=C(/O)c1ccc(Br)cc1)C(F)(F)F,15.8µM*[quencher],-0.8%,25.1µM*,8.0%,-0.3%
COc1ccc(Nc2nc(Nc3ccc(OC)cc3OC)nc(N3CCOCC3)n2)c(OC)c1,2.82µM*[quencher],2.8%,u,3.4%,-2.7%
CCOc1ccc(/C=N/Nc2ccccn2)cc1OC,-14.2%,-1.5%,u,4.8%,0.6%
C=CCN1C(=O)C(CC(=O)O)SC1=Nc1ccc(N=Nc2ccccc2)cc1 (configuration not stated),-16.0%,-2.3%,11.2µM*,6.5%,-3.5%
S=C(Nc1ccc(Cl)cc1)NC1CCCCC1,-29.6%,-1.0%,-9.6%,-4.2%,0.4%
COc1ccc(NC(=O)Cn2nnc(-c3ccccc3NS(=O)(=O)c3ccccc3)n2)cc1,u,-4.9%,13.5%,15.8µM*,-2.5%
CC1=C2[C@H](/C=C(\C)C(=O)O)CC[C@@H](C)[C@H]2CC1,x,0.7%,x,x,-1.1%
O=C(Nc1ccc2c(c1)OCO2)c1ccc(N2CCCC2)c([N+](=O)[O-])c1,u,-5.8%,12.6µM*,17.3%,-3.5%
O=[N+]([O-])c1ccc(COc2ccc(-c3[nH]ncc3-c3ccc(Cl)cc3)c(O)c2)cc1,1.8%,73.6%[53 µM],5.1%,-2.3%,-103.1%[53 µM]
O=C(c1ccco1)[C@@H]1[C@@H]2C(=O)N(c3ccc(F)cc3)C(=O)[C@@H]2C2c3ccccc3C=CN21 (some centres not stated),u,-1.6%,25.1µM*,u,-0.8%
CC(=O)N1CCN(c2ccc(NC(=O)c3ccc(N4CCCC4)c([N+](=O)[O-])c3)cc2Cl)CC1,u,-10.2%,3.98µM*,-6.0%,-0.6%
